# Only some compounds are listed: those with a hit (about 2.7% of all), similar ones and a draw of the others.
# Shn3 inh set2: reduction of Shn3 3'UTR firefly luciferase signal, primary screen, Schnurri-3 inhibitor project, cell-based, Clone20 osteoblasts, set 2. Clone20 osteoblast Shn3 3'UTR firefly luciferase, 24 h. inhibition, % at 12.5 µM. 360,000 tested, 0.52% active. AID 588674, 2011;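 active = mean inhibition of at least 75% with every replicate also reaching 75%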;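 also: 0% = median of neutral control wells and 100% = pilot-screen positive control compound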
# Peg3 prom inh: Peg3 promoter-driven luciferase inhibitors, primary screen, cell-based, HeLa, luciferase luminescence | HeLa PEG-Prom luciferase reporter, overnight | inhibition, % at 20 µM | 360,000 tested, 1.7% active | AID 588405, 2011;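 active = inhibition of at least 50% at 20 µM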
# KKLEB tox: cytotoxicity in KKLEB CF airway cells, primary screen, cytotoxicity control for CF NF-kB inhibitor project, cell-based, uHTS, fluorescence assay plates; 360,000 tested, 0.36% active; KKLEB CF airway cells viability, ATPlite luminescence, overnight; stronger effect = lower value; cells stimulated with P. aeruginosa culture filtrate; activity change (cytotoxicity), % at 5 µM;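 active = corrected activity change at or below -50% at 5 µM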
# TRPM1 prom inh: inhibitors of MITF-dependent TRPM1 promoter reporter, primary screen, cell-based, SK-MEL-5, single point, luciferase; SK-MEL-5 TRPM1 promoter luciferase, 24 h; inhibition, % at 12.5 µM; 330,000 tested, 0.83% active;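 active = mean inhibition across replicates of 60% or more, whatever share of single replicates reaches that level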
# CF NFkB block: inhibitors of PAF-induced NF-kB signaling, primary screen, cell-based, GFP fluorescence, uHTS; KKLEB NF-kB-GFP reporter, GFP fluorescence overnight; inhibition, % at 5 µM; 360,000 tested, 0.86% active; AID 588850, 2011;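 active = at least 50% inhibition at 5 µM, scaled per plate between neutral and stimulator controls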;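 also: PAF is a Pseudomonas aeruginosa culture filtrate used as stimulus; plate controls were PAF-stimulated DMSO wells for no effect and unstimulated DMSO wells for full effect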
# HIF-2a block: HIF-2a reporter inhibitors, primary screen, luminescence, 786-0 RCC cells; 786-0 RCC cells HIF-2a reporter, luciferase luminescence, overnight; inhibition, % at 18.8 µM; 360,000 tested, 0.72% active;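 active = inhibition of the luminescence signal of 40% or more relative to plate controls, in a single-dose primary screen at 18.75 µM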
# An asterisk follows results filed as active; nt = not tested or not shown.
SMILES,Shn3 inh set2,Peg3 prom inh,KKLEB tox,TRPM1 prom inh,CF NFkB block,HIF-2a block
CN(C)c1cc[n+](CC(=O)c2ccc(-c3ccccc3)cc2)cc1,73,31,-27,70*,48,7
O=C(c1ccc(CSc2nc3ccncc3[nH]2)cc1)N1CCN(c2cccc(Cl)c2)CC1,88*,16,-7,nt,34,-30
Cc1cc(C)nc(Sc2ccc([N+](=O)[O-])cc2[N+](=O)[O-])n1,1,44,-20,31,25,-40
Cn1c(N=Nc2ccccc2)nc2ccccc21,-13,-209,-53*,14,-21,-25
COc1ccc(/C=C/c2c(-c3ccc(OC)cc3)oc3ccc(-c4ccc(OC)cc4)cc23)cc1,-19,21,-2,8,-3,-12
CC[n+]1ccc(/C=C/c2ccc(N(C)C)cc2)c2ccccc21,88*,50,-13,88*,-50,27
O=C(C[n+]1cc(-c2ccccc2)n2c1CCCCC2)c1ccc(Cl)cc1,3,10,-6,12,3,-21
COc1cc2nc(Nc3ccc(C)c(C)c3)nc(N)c2cc1OC,-24,56*,-29,35,-27,-17
CCN1CCc2c(C#N)c(N3CCOCC3)nc(NCCO)c2C1,-4,3,-2,4,-15,19
COc1cccc(N=Nc2ccc3cccnc3c2O)c1,90*,-16,5,43,-25,-70
Cc1ccc(Nc2nc(NCCO)c3ccccc3n2)cc1C,45,54*,-18,-13,27,-94
COc1ccc(-c2nc(SCC(=O)Nc3nccs3)c(-c3ccc(Cl)cc3)[nH]2)cc1,23,52*,-16,nt,10,-2
Cc1cc(-c2nnn(CCCOC(C)(C)C)c2C)ccc1-c1cn(CCCOC(C)(C)C)nn1,74,8,-5,nt,-6,7
CC1CC(=O)c2ccccc2C1C (configuration not stated),-5,18,-1,13,-31,28
Cc1nnc(NS(=O)(=O)c2ccc(F)cc2)s1,-5,2,9,1,4,9
FC(F)(F)c1nc2ccccc2n2c(-c3ccc(Cl)cc3Cl)nnc12,3,30,-4,4,16,22
CC(C)c1ccc(S(=O)(=O)/N=C2/C=C(Sc3ncn[nH]3)C(=O)c3ccccc32)cc1,79,64*,-49,60,84*,49*
COc1ccccc1/C=C(\NC(=O)c1ccccc1)C(=O)NCc1ccco1,-7,6,10,-5,-9,6
COc1ccc(CNCCC(c2ccc(F)cc2)c2ccc(OC(C)C)cc2)cc1OC (configuration not stated),nt,110*,-1,15,9,13
CCOc1ccc(/C=C/C(=O)c2c(O)cc(C)oc2=O)cc1,-81,-154,1,-26,0,-283
Cc1occc(=O)c1OC(=O)Nc1ccc(Cl)c(Cl)c1,4,-5,-65*,-1,77*,-94
COc1ccc(C(=O)Nc2ccccc2C(=O)N/N=C/c2cccc3ccccc23)cc1,-18,-65,-88*,-9,-6,-36
FC(F)(F)c1cccc(NC(=S)N(CCCN2CCCC2)Cc2cccn2Cc2ccc(Cl)cc2)c1,40,106*,-17,16,36,-21
O=C(NCc1ccccc1CN1CCCC1)c1cc2ccccc2o1,0,-14,-8,nt,4,11
C=CCC[C@H](Cc1ccc(F)cc1)C(=O)OC[C@H](Cc1c[nH]c2ccccc12)NC(=O)[C@@H](CC=C)CC(=O)N[C@H](CO)Cc1ccccc1,92*,22,8,11,-8,0
SMILES,Shn3 inh set2,Peg3 prom inh,KKLEB tox,TRPM1 prom inh,CF NFkB block,HIF-2a block
COc1ccc(C(=O)NCCN(C)C)c2nc3ccccc3cc12,93*,92*,8,95*,-154,1
O=[N+]([O-])c1ccccc1Nc1c2ccccc2nc2ccccc12,42,16,-14,5,-14,20
CN(C)C(=O)CSc1nc2ccc(C(=O)c3ccccc3)cc2[nH]1,-5,-38,6,-18,-6,-86
Cc1cc([N+](=O)[O-])ccc1NC(=O)c1ccco1,-23,2,4,-3,-10,10
O=C(CN1C(=O)S/C(=C\c2ccc(-c3cc(C(=O)O)ccc3Cl)o2)C1=O)Nc1ccc2c(c1)OCO2,3,-8,4,-5,7,18
CCC(C)N(CCNC(=O)c1ccc2c(c1)NC(=O)c1ccccc1S2)C1CCCCC1 (configuration not stated),22,76*,-25,11,11,6
N#Cc1c(-c2ccc(F)cc2)cc(-c2cccnc2)nc1N,24,53*,-36,2,4,8
Cc1ccc(NC(=O)NCC2CCN(Cc3cc(C)ccc3Cl)CC2)c(C)c1,-13,10,-1,-6,4,6
CN1C[C@@H]2C[C@@H](C3=Cc4cc(Cl)ccc4OC3)N3CCC[C@@]23C1=O,-9,8,6,-9,0,12
Cc1ccc(C(c2cc(Cl)c3cccnc3c2O)N2CCN(C)CC2)cc1 (configuration not stated),84,37,-28,11,39,43*
O=C(CC(=O)c1ccccc1)Nc1ccc(Cl)cc1,-34,-237,-9,-113,2,-216
CS(=O)(=O)c1ccc(C(=O)OCC(=O)NC(=O)C2CCCCC2)cc1[N+](=O)[O-],37,98*,-20,67*,74*,18
COc1ccc(C(=O)NC(C)CCc2ccccc2)c(O)c1 (configuration not stated),-21,-81,-1,-12,-5,-80
O=C(O)C1Cc2ccccc2CN1S(=O)(=O)c1ccc(Cl)cc1 (configuration not stated),6,7,-78*,-5,59*,13
CN1CCN(c2ccc(NC(=O)c3ccc(-c4ccc(Cl)cc4)o3)cc2)CC1,8,98*,-22,12,-76,-35
CCSc1ncc(Cl)c(C(=O)Nc2sc3c(c2C(=O)NCc2cccnc2)CCCC3)n1,-6,7,-54*,-5,44,-5
Cc1ccc(S(=O)(=O)Nc2cccc3ncccc23)cc1,-4,9,2,-4,-4,12
Cc1sc(NC(=O)c2ccco2)nc1-c1ccc2c(c1)CC(C)N2C(=O)C1CC1 (configuration not stated),63,55*,7,16,6,-187

# Screening data: PubChem BioAssay, several laboratories
